Bioassay records: PubChem BioAssay, National Center for Advancing Translational Sciences (NCATS)
TDP1 cell CPT: qHTS for Inhibitors of human tyrosyl-DNA phosphodiesterase 1 (TDP1): qHTS in cells in presence of CPT. chicken DT40 Tdp1-/-;hTDP1 cells + 20 nM CPT, ATP luminescence, 48 h. Potency, µM (series often up to 46.2 µM), for inactives: at the highest dose activity change, negative = growth inhibition, hits mostly inhibitors. 420,000 compounds, 12% hits. AID 686979, 2013; also: potency is read from the fitted curve at half-maximal effect; nearly all actives have a fitted effect of over 55% in size
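Chicken DT40 Tdp1-/- cells stably complemented with human TDP1 were seeded at 400 cells/well in medium containing 20 nM camptothecin, exposed to pin-transferred compounds, and grown at 37 °C for at least 48 hr. Viability was read as ATP luminescence.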
TDP1 cell noCPT: qHTS for Inhibitors of human tyrosyl-DNA phosphodiesterase 1 (TDP1): qHTS in cells in absence of CPT. DT40 Tdp1-/- hTDP1 cells, no CPT, ATP luminescence, 48 h. Potency, µM (doses to about 46.2 µM), without a hit: at the top dose activity change, negative = growth inhibition, actives largely listed as inhibitors. 420,000 compounds, 15% hits. AID 686978, 2013; also: potency is read from the fitted curve at half-maximal effect; nearly all actives have a fitted effect of over 55% in size
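Growth kinetics read by CellTiter-Glo luminescence after ≥48 hr at 37 °C. Cells: DT40 Tdp1-/- stably carrying human TDP1, 400 per well, compound exposure in the absence of CPT (DMSO vehicle).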
IL1B secr inh: qHTS for Inhibitors of Inflammasome Signaling: IL-1-beta AlphaLISA Primary Screen; 360,000 compounds, 4.7% hits; THP-1 LPS/ATP IL-1B secretion, AlphaLISA, 16 h; hits give low values; activity change, % at 57.5 µM; in the data active = activity change below about -50%; inconclusive = mostly about -30% to -49%
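Secreted IL-1B measured by AlphaLISA bead assay after 16 h compound exposure of THP-1 cells; compounds (final up to 57.5 uM) added 1 h before LPS (250 ng/mL) and ATP (1.25 mM) stimulation; lower signal means less secretion.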
ELG1 DNA repair: qHTS screen for small molecules that inhibit ELG1-dependent DNA repair in human embryonic kidney (HEK293T) cells expressing luciferase-tagged ELG1 | HEK293T ELG1-luciferase reporter, luminescence, 16 h; DNA damage induced by 5-fluorouridine | Potency, µM (top dose mostly 46.1 µM), without a hit: at the top dose activity change, negative = inhibition, actives largely listed as inhibitors | 330,000 compounds, 2.3% hits; also: potency is read from the fitted curve at half-maximal effect; nearly all actives have a fitted effect of over 55% in size
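Reporter activity after DNA damage by 5-fluorouridine is monitored. Compound-treated cells incubate 16 hr at 37 °C, then ONE-Glo is added for 30 min before luminescence reading.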
HT1080 IDH1KD tx: qHTS for induction of synthetic lethality in tumor cells producing 2HG: qHTS for the HT-1080-IDH1KD cell line; 360,000 compounds, 2% hits; Potency, µM (series often up to 46.1 µM), without a hit: top-dose activity, negative = toxicity, most hits filed as cytotoxic; HT-1080 IDH1 knockdown viability, ATP luminescence, 48 h; AID 686971, 2013;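 also: potency is read from the fitted curve at half-maximal effect; 0% = DMSO wells and -100% = cell-free medium wells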
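In this qHTS, HT-1080 cells depleted of IDH1 are exposed for 48 h at 37 °C to compound titrations. Toxicity is scored from CellTiter-Glo luminescence, with DMSO as full viability and medium alone as none.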
HT1080-NT tox: qHTS for induction of synthetic lethality in tumor cells producing 2HG: qHTS for the HT-1080-NT fibrosarcoma cell line; HT-1080-NT fibrosarcoma viability, CellTiter-Glo ATP luminescence, 48 h; Potency, µM (highest dose often 46.1 µM), for inactives: at the top dose activity, negative = less viability, actives largely listed as cytotoxic; 360,000 compounds, 1.6% hits;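 also: NT is the 2HG producing partner of a matched IDH1 knockdown line; potency is read from the fitted curve at half-maximal effect; 0% = DMSO-treated cells and -100% = media-only wells without cells; nearly all actives have a fitted effect of over 55% in size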
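Toxicity toward the 2HG-producing NT line was scored as %Activity, normalised to DMSO and no-cell wells, from CellTiter-Glo luminescence after 48 hours' treatment.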
Numbers without * were called inactive; ? = inconclusive; . = not tested or not shown; ! = a repeat was not active. A selection: hits, their analogues and other compounds. The true share with any hit is near 19%. Unless noted, calls follow the shape of the dose curve; as a rule, active = well fitted curve in the direction sought with a large enough effect; inconclusive = small, poorly fitted or top-dose-only effect, or another doubt; inactive = no such curve, though single readings can be large; an effect the other way counts as inactive or inconclusive. Unless noted, % is scaled to controls: 0 for no effect and ±100 for the full control effect.

SMILES | TDP1 cell CPT | TDP1 cell noCPT | IL1B secr inh | ELG1 DNA repair | HT1080 IDH1KD tx | HT1080-NT tox
Cc1noc(Cn2c(=O)c3ccccc3n(CC(=O)Nc3cc(Cl)ccc3C)c2=O)n1 | -15% | -10% | . | . | . | .
COc1ccc(-c2cc(C(F)(F)F)nc(NCc3ccccc3)n2)cc1OC | ? | 21µM* | . | . | . | .
Cc1ccc(SCc2ccc(C(=O)N3CCCCC3)cc2)cc1 | -10% | ? | -10 | ? | 2% | -7%
CC1(C)OC(=O)C2=C(C[C@@H](CCC(F)(F)F)O[C@H]2c2ccc(F)cc2)O1 | 5% | 5% | -5 | . | 11% | 3%
O=c1c2sc3ccccc3c2n(Cc2cccc(Cl)c2)c(=O)n1Cc1ccc(F)cc1 | 10µM* | 6.5µM* | . | . | . | .
O=C(Cc1ccccc1)Nc1ccc2[nH]ncc2c1 | -5% | 5% | -58* | ? | -22% | -15%
COc1cc(NC(=O)c2ccco2)c(C(=O)OCC(=O)c2c[nH]c3ccccc23)cc1OC | 15µM* | 8.2µM* | 26 | 8.2µM* | -20% | -28%
CCOC(=O)C1CCCN(C(=O)c2cc(Nc3ccc(OC)cc3OC)nc3ccccc23)C1 (stereo unspecified) | 16µM* | 21µM* | 6 | ? | -3% | 1%
COc1ccc(C(CNC(=O)C(C)(C)Oc2ccc(Cl)cc2)N2CCCCC2)cc1 (stereo unspecified) | ? | ? | -11 | -5% | 0% | -3%
OCCN1CCN(c2ncnc3sc(-c4ccccc4)cc23)CC1 | ? | 15µM* | -93* | ? | ? | 18µM*
COc1ccc2c(c1)c1c(c(=O)n(-c3ccccc3C)c(=O)n1Cc1c(F)cccc1Cl)n2C | -8% | -26% | . | . | . | .
COc1cc(C(=O)Nc2nnc(-c3sccc3C)s2)cc(OC)c1OC | ? | -22% | -9 | ? | 15µM* | ?
NC(=O)c1ccc2c(=O)n3c(-c4cc(Cl)c(N)c(Cl)c4)csc3nc2c1 | 16µM* | 18µM* | -23 | 10µM* | ? | ?
COc1ccc2c(-c3ccccc3)cc(SCC(=O)NC(N)=O)nc2c1 | -29% | -10% | 17 | 6% | -1% | -1%
CCOC(=O)[C@]12CCCC=C1N(Cc1ccco1)C(=O)[C@H](CC(=O)NCc1cccc3ccccc13)C2 | ? | ? | -2 | . | -4% | -15%
C[C@H](O)[C@@H]1CN2CCc3c([nH]c4ccccc34)[C@@H]2C[C@@H]1N(C)Cc1cc(Cl)cc(Cl)c1 | ? | 23µM* | -16 | . | -9% | -16%
CC(C)(C)c1ccc(CC(=O)N2CCC2(C)C(=O)Nc2ccc(F)cc2F)cc1 (stereo unspecified) | 23µM* | 16µM* | 10 | . | ? | -24%
Cc1cccc(C)c1NC(=O)c1cc(S(=O)(=O)N2CCCc3ccccc32)ccc1F | 10µM* | 4.1µM* | . | . | . | .
COc1cc(OC)c2c(-c3ccccc3)cc(=O)oc2c1C(CCN1CCCC(C)C1)c1ccc2c(c1)OCO2 (stereo unspecified) | ? | 23µM* | -12 | 6% | -26% | ?
F[Si-2](F)(F)(F)(F)F | -9% | -26% | . | . | . | .
Cc1ccc(CC(=O)NC(C)CCc2ccccc2)cc1 (stereo unspecified) | 3% | ? | -15 | ? | 7% | 7%
COc1ccc(C(=O)Nc2ccccc2N2CCN(C(=O)C(C)C)CC2)cc1Cl | ? | ? | -16 | 23µM* | 12% | 0%
Cc1ccc(CN2CCC(CNC(=O)c3ccc(NC(=O)C4=CSCCO4)cc3)CC2)cc1 | -20% | -25% | -2 | -2% | -5% | -10%
CCOC(=O)c1ccc(-n2c(C)nc3c(cnn3-c3ccc(Cl)cc3)c2=O)cc1 | 8.2µM*! | 5.8µM*! | 38 | ? | 13% | 17%
Cn1c2ccccc2c(=O)c2ccc(NCCc3cccs3)cc21 | ? | ? | 0 | ? | -20% | -25%
SMILES | TDP1 cell CPT | TDP1 cell noCPT | IL1B secr inh | ELG1 DNA repair | HT1080 IDH1KD tx | HT1080-NT tox
COc1ccc(C(=O)N2C=Cc3ccccc3C2C#N)cc1 (stereo unspecified) | 0% | -24% | 9 | . | -2% | 3%
Cc1cccc(NC(=O)C(=O)NNC(=O)c2ccc(C(C)(C)C)cc2)c1 | ? | ? | -1 | 3% | 8.2µM* | 6.5µM*
Cc1ccc(NC(=O)CCNC(=O)c2ccc(Br)cc2)nc1 | 1% | 11% | -4 | 2% | 0% | 2%
COc1ccccc1CNC(=O)Cn1ncn2c(cc3sccc32)c1=O | 6% | -15% | . | . | . | .
O=C(COC(=O)c1cccc(Cl)c1)NCc1ccccc1 | -14% | -22% | -1 | ? | 1% | 5%
CC1CCN(CCCNC(=O)c2ccc3c(Cl)c4c(nc3c2)CCCC4)CC1 | 13µM* | 3.7µM* | . | ? | 21µM* | ?
COc1ccc(C(C)(O)c2nc(-c3cccc(C(F)(F)F)c3)cs2)cc1 (stereo unspecified) | 26µM* | 18µM* | 0 | . | 0% | ?
COc1ccc(CN(C(=O)c2snc(C(N)=O)c2N)C(C(=O)NC2CCCC2)c2ccc(OC)c(OC)c2)cc1 (stereo unspecified) | ? | ? | -21 | ? | -1% | 3%
CC(C)C[C@H](NC(=O)c1[nH]cnc1C(=O)N[C@H](C)c1ccccc1)C(=O)OC(C)(C)C | ? | 18µM* | -55* | -5% | ? | ?
CCOc1ccc(N(CC)S(=O)(=O)N2CCCC(C(=O)NCCc3ccccc3OC)C2)cc1 (stereo unspecified) | 21µM* | ? | . | . | . | .
O=C1N[C@@H](Cc2ccccc2)COC(=O)[C@@H](Cc2ccc(F)cc2)C/C=C\C[C@@H]1CC(=O)N(CCO)Cc1ccccc1 | 23µM* | 18µM* | ? | ? | ? | ?
COc1cccc(C(C(=O)NC2CCCC2)N(C(=O)c2ccco2)c2ccc(-n3cnnn3)c(C)c2)c1OC (stereo unspecified) | ? | 2.9µM* | -6 | -4% | 0% | 1%
CC1(C(=O)NS(=O)(=O)c2ccccc2)CCN1C(=O)CCc1ccccc1 (stereo unspecified) | -42% | -11% | -8 | . | ? | 8%
CC(=O)Oc1ccc(Cl)cc1CN(C(C)=O)C1CCCCC1 | 23µM* | ? | ? | . | -15% | -23%
CCCN1C(=O)/C(=C/c2ccc(C)s2)NC1=S | 26µM* | -7% | 13 | -6% | -11% | -15%
COc1cccc(NC(=O)CN(C)C(=O)CSc2ccc3c(c2)OCCO3)c1 | -8% | -6% | 25 | -9% | -10% | -10%
COc1cc2c(cc1OC)[C@@H](NC(=O)COc1ccccc1)[C@H](OCc1ccccc1)C2 | -12% | ? | -20 | ? | 2% | 12%
